Inconclusive results are not listed. Activity calls are given as the source filed them. Unless noted, the call rests on the fitted dose curve; in most records, active means well fitted curve in the direction sought with a large enough effect; inconclusive means small, poorly fitted or top-dose-only effect, or another doubt; inactive means no such curve, though single readings can be large; an effect the other way counts as inactive or inconclusive.
Tests used:
[1] = target: T1, Tyrosine-protein phosphatase non-receptor type substrate 1 (Homo sapiens) + Leukocyte surface antigen CD47 (Homo sapiens) (UniProt P78324+Q08722); assay: CD47-SIRPalpha protein protein interaction - LANCE assay qHTS validation (AID 1347057; active means well fitted curve in the direction sought with a large enough effect in the signal ratio, with a control signal flat, not every such curve was filed as active; the % refers to the signal ratio; further: series mostly up to about 38 µM)
In short: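 Inhibition of soluble CD47/SIRPalpha ectodomain association by titrated compounds, measured as 665/615 nm time-resolved FRET ratio after sequential 30 min room-temperature incubations.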

[2] = target: T1, Tyrosine-protein phosphatase non-receptor type substrate 1 (Homo sapiens) + Leukocyte surface antigen CD47 (Homo sapiens); assay: CD47-SIRPalpha protein protein interaction - HTRF assay qHTS validation (AID 1347058; active means well fitted curve in the direction sought with a large enough effect in the signal ratio, not every such curve was filed as active; the % refers to the signal ratio; further: series mostly up to about 38 µM)
In short: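 Soluble extracellular domains (6His-CD47, Avi-tag-biotinylated SIRPalpha) in PBS pH 7.4 with 0.05% IGEPAL CA-630. Compounds were preincubated 30 min at RT with CD47 and anti-His-Eu, then SIRPalpha and SAV-XL665 were added. TR-FRET 665/615 ratio.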

[3] = target: T1, Tyrosine-protein phosphatase non-receptor type substrate 1 (Homo sapiens) + Leukocyte surface antigen CD47 (Homo sapiens); assay: CD47-SIRPalpha protein protein interaction - Alpha assay qHTS validation (AID 1347059);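 further: bead proximity luminescence from CD47 binding SIRPalpha after compound preincubation with SIRPalpha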; further: potency means the concentration at half of the fitted maximal effect
In short: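 In PBS (pH 7.4) with 0.05% IGEPAL CA-630, compound is preincubated with biotin-Avi-SIRPalpha ectodomain before His-CD47 ectodomain and affinity beads are added. Light-protected room-temperature incubations; AlphaScreen readout.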

[4] = target: Parathyroid hormone/parathyroid hormone-related peptide receptor (Homo sapiens) (UniProt Q03431); assay: qHTS for PTHR1 Agonists: Optimization Screen against the NCGC LOPAC library (AID 1347079);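 further: GloSensor cAMP luminescence in HEK-293 GP2 cells expressing human PTHR1 with IBMX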
In short: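 Signal increase flags agonism. GP2 cells, derived from HEK-293, express human PTHR1 and a GloSensor cAMP construct.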

[5] = qHTS of pediatric cancer cell lines to identify multiple opportunities for drug repurposing: Primary screen for TC32 cells (AID 1347089); further: nearly all actives have a fitted effect of over 60% in size
In short: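 TC32 cells, 500-1,000/well in growth medium, compound-treated 48 h at 37 °C; viability from CellTiter-Glo luminescence. Primary screen: MIPE 11-point (0.78 nM–46 µM final), NPC 8-point (0.59 nM–46 µM final); confirmatory at 11-point dilutions.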

[6] = qHTS of pediatric cancer cell lines to identify multiple opportunities for drug repurposing: Primary screen for DAOY cells (AID 1347090); further: series mostly up to about 46 µM; nearly all actives have a fitted effect of over 55% in size
In short: (§1)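 Eight- or eleven-point concentration series, 48 h treatment at 37 degrees C in growth media; readout CellTiter-Glo luminescence. Potency and efficacy were taken from the concentration-response curves.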

[7] = qHTS of pediatric cancer cell lines to identify multiple opportunities for drug repurposing: Primary screen for SJ-GBM2 cells (AID 1347091)
In short: as §1

[8] = qHTS of pediatric cancer cell lines to identify multiple opportunities for drug repurposing: Primary screen for A673 cells (AID 1347092); further: nearly all actives have a fitted effect of over 45% in size
In short: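 A673 cells (500-1,000 cells/well) were treated 48 hours at 37 degrees C with compounds at 11-point (0.78 nM to 46 µM) or 8-point (0.59 nM to 46 µM) dilutions. Viability read by CellTiter-Glo luminescence; concentration-response curves fitted.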

[9] = qHTS of pediatric cancer cell lines to identify multiple opportunities for drug repurposing: Primary screen for SK-N-MC cells (AID 1347093); further: potency means the concentration at half of the fitted maximal effect
In short: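 Metabolically active cells were quantified by ATP-dependent luminescence (CellTiter-Glo, 15 min at room temperature) following 48 h treatment. Cells had been plated at 500-1,000 per well and settled for 5 h beforehand.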

[10] = qHTS of pediatric cancer cell lines to identify multiple opportunities for drug repurposing: Primary screen for BT-37 cells (AID 1347094); further: series mostly up to about 57 µM
In short: (§2)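 Plated cells (500-1,000 per well, growth media) were allowed to settle for 5 hours, treated with compound dilutions for 48 hours, then lysed with CellTiter-Glo for 15 min at room temperature before luminescence reading.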

[11] = qHTS of pediatric cancer cell lines to identify multiple opportunities for drug repurposing: Primary screen for NB-EBc1 cells (AID 1347095)
In short: as §2

[12] = qHTS of pediatric cancer cell lines to identify multiple opportunities for drug repurposing: Primary screen for U-2 OS cells (AID 1347096); further: nearly all actives have a fitted effect of over 50% in size
In short: (§3)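 Cells (500-1,000/well) in growth media were settled 5 h at 37 degrees C, then given compounds for 48 h. Viability was read as CellTiter-Glo luminescence. Primary runs used MIPE at 11 points (0.78 nM-46 µM) and NPC at 8 points (0.59 nM-46 µM); follow-ups used 11 points.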

[13] = qHTS of pediatric cancer cell lines to identify multiple opportunities for drug repurposing: Primary screen for Saos-2 cells (AID 1347097); further: nearly all actives have a fitted effect of over 40% in size
In short: as §2

[14] = qHTS of pediatric cancer cell lines to identify multiple opportunities for drug repurposing: Primary screen for SK-N-SH cells (AID 1347098);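 further: DMSO served as neutral control and bortezomib at 2.3 µM as positive control; nearly all actives have a fitted effect of over 65% in size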
In short: (§4)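 Cells (500-1,000/well) rested 5 h, then received compounds for 48 h; metabolically active cells were measured by CellTiter-Glo luminescence. Final concentrations spanned up to 46 µM (MIPE, 11-point) or 0.59 nM-46 µM (NPC, 8-point) in primary screens, 11-point in follow-ups.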

[15] = qHTS of pediatric cancer cell lines to identify multiple opportunities for drug repurposing: Primary screen for NB1643 cells (AID 1347099); further: nearly all actives have a fitted effect of over 50% in size
In short: as §2

[16] = qHTS of pediatric cancer cell lines to identify multiple opportunities for drug repurposing: Primary screen for LAN-5 cells (AID 1347100); further: potency means the concentration at half of the fitted maximal effect
In short: as §3

[17] = qHTS of pediatric cancer cell lines to identify multiple opportunities for drug repurposing: Primary screen for BT-12 cells (AID 1347101); further: nearly all actives have a fitted effect of over 25% in size
In short: as §4

[18] = qHTS of pediatric cancer cell lines to identify multiple opportunities for drug repurposing: Primary screen for Rh18 cells (AID 1347102); further: nearly all actives have a fitted effect of over 65% in size
In short: as §3

[19] = qHTS of pediatric cancer cell lines to identify multiple opportunities for drug repurposing: Primary screen for OHS-50 cells (AID 1347103); further: nearly all actives have a fitted effect of over 40% in size
In short: as §4

[20] = qHTS of pediatric cancer cell lines to identify multiple opportunities for drug repurposing: Primary screen for RD cells (AID 1347104); further: nearly all actives have a fitted effect of over 55% in size
In short: as §2

Measured: Potency

T1 sequence (P78324 whole entry, looked up, the tested form may be a part): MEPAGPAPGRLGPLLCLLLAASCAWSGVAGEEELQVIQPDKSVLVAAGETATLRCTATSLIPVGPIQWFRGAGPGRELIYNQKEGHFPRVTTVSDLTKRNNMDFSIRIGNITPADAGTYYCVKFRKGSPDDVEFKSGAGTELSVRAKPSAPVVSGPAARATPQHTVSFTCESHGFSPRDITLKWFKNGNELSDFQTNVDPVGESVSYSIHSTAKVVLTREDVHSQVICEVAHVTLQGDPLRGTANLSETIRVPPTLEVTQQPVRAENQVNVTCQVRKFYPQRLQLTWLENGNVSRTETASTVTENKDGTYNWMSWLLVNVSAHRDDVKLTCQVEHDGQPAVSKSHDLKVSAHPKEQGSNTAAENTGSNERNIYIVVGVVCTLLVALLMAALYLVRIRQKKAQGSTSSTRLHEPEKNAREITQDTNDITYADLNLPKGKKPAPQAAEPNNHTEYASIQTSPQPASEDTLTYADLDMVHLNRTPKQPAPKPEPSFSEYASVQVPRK
T1 sequence (Q08722 whole entry, looked up, the tested form may be a part): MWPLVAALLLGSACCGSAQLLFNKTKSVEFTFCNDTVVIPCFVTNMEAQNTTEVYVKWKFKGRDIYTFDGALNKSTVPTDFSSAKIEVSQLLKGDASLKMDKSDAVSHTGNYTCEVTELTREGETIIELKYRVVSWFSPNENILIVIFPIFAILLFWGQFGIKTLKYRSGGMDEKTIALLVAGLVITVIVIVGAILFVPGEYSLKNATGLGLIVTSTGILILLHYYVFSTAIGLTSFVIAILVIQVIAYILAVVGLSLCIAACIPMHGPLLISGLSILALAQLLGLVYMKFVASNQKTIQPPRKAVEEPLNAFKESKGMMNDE
Chain of Parathyroid hormone/parathyroid hormone-related peptide receptor (Homo sapiens) (Q03431 whole entry, looked up): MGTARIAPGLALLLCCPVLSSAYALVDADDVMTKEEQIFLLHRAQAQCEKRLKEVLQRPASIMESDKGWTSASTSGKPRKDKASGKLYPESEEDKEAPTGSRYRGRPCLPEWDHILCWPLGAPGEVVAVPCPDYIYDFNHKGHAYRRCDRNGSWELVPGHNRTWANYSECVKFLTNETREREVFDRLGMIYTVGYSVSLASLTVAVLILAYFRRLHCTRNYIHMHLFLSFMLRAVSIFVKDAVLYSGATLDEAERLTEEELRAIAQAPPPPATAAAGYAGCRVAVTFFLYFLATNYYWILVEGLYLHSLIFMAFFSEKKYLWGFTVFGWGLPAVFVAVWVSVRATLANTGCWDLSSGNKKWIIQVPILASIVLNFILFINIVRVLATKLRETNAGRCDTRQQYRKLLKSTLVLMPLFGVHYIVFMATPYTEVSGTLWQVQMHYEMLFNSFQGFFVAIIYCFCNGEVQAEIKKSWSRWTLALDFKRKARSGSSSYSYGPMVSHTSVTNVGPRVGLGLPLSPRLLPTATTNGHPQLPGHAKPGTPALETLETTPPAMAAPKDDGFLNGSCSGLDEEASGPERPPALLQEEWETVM

CN1C2CCC1CC(OC(=O)c1c[nH]c3ccccc13)C2 (centres undefined)
inactive: [1] | [2] | [3] | [4]

CC(C)COC(=O)OCN1C(=O)CN(CCN2CC(=O)N(COC(=O)OCC(C)C)C(=O)C2)CC1=O
inactive: [1] | [2] | [3] | [4]

C[C@]12CCC(=O)C=C1CC[C@H]1[C@@H]3CC[C@](O)(C(=O)CO)[C@@]3(C)C[C@H](O)[C@@]12F
not listed: [1] | [2] | [3] | [4]
inactive: all other assays above

COc1cc(NS(C)(=O)=O)ccc1Nc1c2ccccc2nc2ccccc12
inactive: [4]

C[C@]12CC[C@@H]3c4ccc(O)cc4CC[C@H]3[C@@H]1CC[C@@H]2O
inactive: [4]

Nc1ccc(C(=O)O)cc1
not listed: [1] | [2] | [3] | [4]
inactive: all other assays above

C[C@@H]1C(=O)NC2=Nc3cccc(Cl)c3CN21
inactive: [1] | [2] | [3] | [4]

CC(O)C(=O)O (centres undefined)
not listed: [1] | [2] | [3] | [4]
inactive: all other assays above

CCC(NC(C)C)C(O)c1ccc(O)c(O)c1 (centres undefined)
inactive: [1] | [3]

O=C1CCC(c2ccc(-n3ccnc3)cc2)=NN1
inactive: [1] | [2] | [3] | [4]

CC1(C)CCC(NC(=O)[C@@H](N)CCC(=O)O)CC1
inactive: [1] | [2] | [3] | [4]

O=C(O)c1cc2cc(Cc3cccnc3)ccc2o1
inactive: [1] | [2] | [3] | [4]

NC(CS)C(=O)O (centres undefined)
not listed: [1] | [2] | [3] | [4]
inactive: all other assays above

CC[C@H](C)C(=O)O[C@H]1CCC=C2C=C[C@H](C)[C@H](CC[C@@H]3C[C@@H](O)CC(=O)O3)[C@H]21
inactive: [1] | [2] | [3] | [4]

Cc1c(C(C)C)c(=O)n(-c2ccccc2)n1C
not listed: [1] | [2] | [3] | [4]
inactive: all other assays above

N[C@@H](Cc1cnc[nH]1)C(=O)O
inactive: [1] | [2] | [4]
active: [3] 13.1 µM

C[N+]1(CCCCC[N+]2(C)CCCC2)CCCC1
inactive: [1] | [2] | [3] | [4]

Nc1nc2ncc(CNc3ccc(C(=O)N[C@@H](CCC(=O)O)C(=O)O)cc3)nc2c(=O)[nH]1
not listed: [1] | [2] | [3] | [4]
inactive: all other assays above

CCCn1c(=O)[nH]c(=O)c2[nH]cnc21
inactive: [1] | [2] | [3] | [4]

CCOC(=O)OC(C)OC1=C(C(=O)Nc2ccccn2)N(C)S(=O)(=O)c2ccccc21 (centres undefined)
not listed: [1] | [2] | [3] | [4]
inactive: all other assays above

Oc1ccc(O)cc1
active: [9] 26.6 µM | [16] 7.5 µM
not listed: [5] | [6] | [8] | [11] | [15] | [17] | [19]
inactive: all other assays above

CCCC1O[C@@H]2C[C@H]3[C@@H]4CCC5=CC(=O)C=C[C@]5(C)[C@H]4[C@@H](O)C[C@]3(C)[C@]2(C(=O)CO)O1 (some centres undefined)
inactive: [1] | [2] | [3] | [4]

CNCCC=C1c2ccccc2CCc2ccccc21
inactive: [1] | [2] | [3] | [4]

COC(=O)[C@H]1[C@H]2C[C@H]3c4[nH]c5ccccc5c4CCN3C[C@H]2CC[C@@H]1O
inactive: [4]

COc1cc2c(cc1O)CC[C@@H]1[C@@H]2CC[C@]2(C)[C@@H](O)CC[C@@H]12
inactive: [1] | [2] | [3] | [4]

Nc1cc(Cl)c(NC2=NCCN2)c(Cl)c1
inactive: [1] | [2] | [3] | [4]

CNCCC(Oc1ccccc1C)c1ccccc1 (centres undefined)
inactive: [1] | [2] | [3] | [4]

O=c1ccc2ccccc2o1
not listed: [1] | [2] | [3] | [4]
inactive: all other assays above

C1CCc2nnnn2CC1
inactive: [1] | [2] | [3]

CCN1CCC[C@H]1CNC(=O)c1c(OC)ccc(Br)c1OC
not listed: [1] | [2] | [3] | [4]
inactive: all other assays above

CC(=O)O[C@H]1C[C@@H]2CC[C@@H]3[C@H](CC[C@@]4(C)[C@H]3C[C@H]([N+]3(C)CCCCC3)[C@@H]4OC(C)=O)[C@@]2(C)C[C@@H]1[N+]1(C)CCCCC1
inactive: [1] | [2] | [3] | [4]

CC(C)C[C@H]1C(=O)N2CCC[C@H]2[C@]2(O)O[C@](NC(=O)[C@@H]3C=C4c5cccc6[nH]c(Br)c(c56)C[C@H]4N(C)C3)(C(C)C)C(=O)N12
inactive: [3] | [4]

N[C@H](CO)C(=O)O
inactive: [1] | [2] | [3] | [4]

NC[C@H]1O[C@H](O[C@H]2[C@H](O)[C@@H](O[C@H]3O[C@H](CO)[C@@H](O)[C@H](N)[C@H]3O)[C@H](N)C[C@@H]2N)[C@H](N)[C@@H](O)[C@@H]1O
not listed: [1] | [2] | [3] | [4]
inactive: all other assays above

CC(CCc1ccccc1)NCC(O)c1ccc(O)c(C(N)=O)c1 (centres undefined)
inactive: [1] | [2] | [3] | [4]

Cc1cc(=O)n(-c2ccccc2)n1C
not listed: [1] | [2] | [3] | [4]
inactive: all other assays above

CCCN1CCCC[C@H]1C(=O)Nc1c(C)cccc1C
not listed: [1] | [2] | [3] | [4]
inactive: all other assays above

CC1(C)O[C@@H]2C[C@H]3[C@@H]4C[C@H](F)C5=CC(=O)CC[C@]5(C)[C@H]4[C@@H](O)C[C@]3(C)[C@]2(C(=O)CO)O1
not listed: [1] | [2] | [3] | [4] | [14]
inactive: all other assays above

OCc1ccccc1O
not listed: [1] | [2] | [3] | [4] | [19]
inactive: all other assays above

CCOC(=O)c1cccc(N)c1
not listed: [1] | [2] | [3] | [4] | [12] | [18]
inactive: all other assays above

CN1CCN(C(c2ccccc2)c2ccccc2)CC1
not listed: [1] | [2] | [3] | [4] | [14] | [19]
inactive: all other assays above

Cc1cc2c(cc1CC(=O)c1sccc1S(=O)(=O)Nc1onc(C)c1Cl)OCO2
not listed: [1] | [2] | [3] | [4] | [14] | [19]
inactive: all other assays above

CN1[C@@H]2CC[C@H]1CC(OC(=O)c1c[nH]c3ccccc13)C2 (some centres undefined)
not listed: [1] | [2] | [3] | [4] | [14]
inactive: all other assays above

COc1ccc(OC)c(C(O)CNC(=O)CN)c1 (centres undefined)
not listed: [1] | [2] | [3] | [4] | [18] | [19]
inactive: all other assays above

CC(=O)OCC(=O)[C@@]1(OC(C)=O)[C@@H](C)C[C@H]2[C@@H]3C[C@H](F)C4=CC(=O)C=C[C@]4(C)[C@@]3(F)[C@@H](O)C[C@@]21C
not listed: [1] | [2] | [3] | [4] | [15]
inactive: all other assays above

NCCCC[C@H](N[C@@H](CCc1ccccc1)C(=O)O)C(=O)N1CCC[C@H]1C(=O)O
not listed: [1] | [2] | [3] | [4] | [12]
inactive: all other assays above

O=C(O)CCCCC(=O)O
not listed: [1] | [2] | [3] | [4] | [12] | [14] | [18]
inactive: all other assays above

O=C(Nc1ccc(Cl)c(Cl)c1)C1CC1
not listed: [1] | [2] | [3] | [4] | [12] | [17] | [19]
inactive: all other assays above
